About 83,000 compounds went through this panel and 20% of them were active in at least one assay; those are over-represented in the sample as a whole.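 The test compound was applied at a single concentration to cells in 96-well plates for 48 hours, and percent growth was recorded.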 Unmarked numbers belong to inactive results. The source made the active and inactive calls. The calls were made as follows: active = growth percent below 10; inactive = the rest.
test system: HL-60(TB) leukemia; assay: NCI-60 one-dose screen, 48 h (100 = growth as untreated, 0 = no growth, -100 = all killed); conditions: 10 µM unless noted

SMILES	growth
Clc1nc(Cl)c2ncn(-c3ccccc3)c2n1	46.1%
COc1ccc2c(c1)Oc1nc(N)c(C#N)c(N)c1C2Sc1ccc(O)cc1 (stereo not given)	9.8% (active)
CCNc1cc2c(cc1Br)-c1ccccc1C2=O	110%
Cc1nc2sc(C(=O)Nc3cccc4ccccc34)c(N)c2cc1C(C)O (stereo not given)	-24.1% (active)
CC(=O)n1c2ccccc2c2ccccc21	104%
COc1cc(C2C(C(=O)c3cccs3)=C(O)C(=O)N2CCN2CCOCC2)cc(OC)c1OC (stereo not given)	120%
COc1cc(-c2nn(-c3ccc(C(=O)O)cc3)cc2C(=O)O)ccc1O	46.1%
COc1ccc2c(c1)nc(N)c1c3cc(OC)c(OC)cc3cn21	23.1%
C=CCn1c(SCC(=O)Nc2ccc(C(=O)/C=C/c3cc(OC)c(OC)c(OC)c3)cc2)nnc1-c1cc(-c2ccc(Cl)cc2)nc2ccccc12	98.7%
Clc1ccc2nc(CI)c(CI)nc2c1	2.82% (active)
CC[C@@H](C(=O)[C@@H](C)[C@@H](O)[C@H](C)[C@@H]1O[C@@H]([C@@H](CC)C(=O)N(CC)CC)CC[C@@H]1C)C1O[C@]2(C=CC(=O)[C@]3(CC[C@@](C)([C@H]4CC[C@](O)(CC)[C@H](C)O4)O3)O2)[C@H](C)C[C@@H]1C (stereo not given in full)	-36.4% (active)
CCOC(=O)c1sc(NC(=O)CN2CCC(Cc3ccccc3)CC2)nc1C	92%
Cn1c(NCCc2ccc(O)c(O)c2)nc2c1c(=O)n(Cc1ccc(Cl)cc1)c(=O)n2C	13.2%
O=C(Cc1ccc(F)c(Cl)c1)Nc1cc(C2(C(F)(F)F)CC2)nn1Cc1ccccc1	100%
CCN(CC)c1ccc(/C=N\NC(=O)/C=C/C=C/c2ccc3c(c2)OCO3)c(O)c1	2.66% (active)
CC1(C)CC[C@]2(C(=O)O)CC[C@]3(C)C(=CC[C@@H]4[C@@]5(C)Cc6c([nH]c7ccccc67)C(C)(C)[C@@H]5CC[C@]43C)[C@@H]2C1	16.2%
COc1cccc2c1O/C(=C\c1ccc([N+](=O)[O-])s1)C2=O	39%
C=CCOC(=O)Nc1cccn([C@H](Cc2ccccc2)C(=O)NCCC(C)C)c1=O	95.1%
CC(=O)O[C@H]1[C@H](CC#CC#CC[C@@H]2C[C@]3(C)[C@H]4CC=C5[C@H]6[C@@H](C)[C@H](C)CC[C@]6(C(=O)NCCN(CCN)CCN)CC[C@@]5(C)[C@]4(C)CC[C@H]3C(C)(C)[C@H]2OC(C)=O)C[C@]2(C)[C@H]3CC=C4[C@H]5[C@@H](C)[C@H](C)CC[C@]5(C(=O)NCCN(CCN)CCN)CC[C@@]4(C)[C@]3(C)CC[C@H]2C1(C)C	34.2%
CCSc1ccc2c(c1)N(CCCN1CCN(C)CC1)c1ccccc1S2	37.1%

SMILES	growth
Cn1c2ccccc2c2nn(Cc3ccccc3)c(=O)nc21	110%
CN1C(=O)N(C)C2C1NN=c1s/c(=C\c3ccc(Br)cc3)c(=O)n12 (stereo not given)	-13.8% (active)
C/C(C=O)=C\c1ccc2c(c1)OCO2	102%
Oc1[nH]c2ccc(Cl)cc2c1/C=c1/ccc2c(c1)N=C(c1ccc(F)cc1)N=2	51.5%
CCOC(=O)c1c2c(n3ccccc13)C(=O)c1ncccc1C2=O	-28.8% (active)
COc1cc2cc(Oc3ccc(NC(=O)Nc4ccccc4)cc3)c(C)nc2cc1OCCN1CCCCC1	-46.8% (active)
COc1ccc2c(c1)c(-c1nc(-c3ccc4ccccc4c3)cs1)cn2C	85.7%
O=C(Nc1ccccc1C(=O)N/N=C(\c1ccccc1)c1ccccn1)c1ccc(F)cc1	-1.1% (active)
c1ccc(CNCCNCc2ccccc2)cc1	105%
COc1ccc(-c2nc(/C=C3\C(=O)N(C)c4ccccc43)c3ccccn23)cc1	41.1%
Oc1ccccc1C=NCC1CCC(CN=Cc2ccccc2O)CC1 (stereo not given)	123%
COc1cc(/C=C2\C=C(c3ccc(F)cc3)N(Cc3ccccc3)C2=O)cc(OC)c1OC	75.9%
COC(=O)/C(CCC=C(C)C)=C1\[C@@H](OC(C)=O)C[C@@]2(C)[C@H]1CC(=O)[C@H]1[C@@]3(C)CCC(N4CCCC4)[C@@H](C)[C@@H]3CC[C@@]12C (stereo not given in full)	-51.4% (active)
CCOc1ccc(NC(=O)c2ccoc2COc2ccccc2)cc1	100%
NC(=O)c1ccc(-c2c3ccccc3cc3c2ccc2ccccc23)cc1	15.6%
O=C(Cc1nc2cc(Cl)c(Cl)cc2nc1CC(=O)c1ccccc1)c1ccccc1	29.7%
O=C1Nc2ccccc2/C1=C/c1cccn1CCCCCCn1c2ccccc2c(=O)c2ccccc21	54.5%
Cn1[nH]cc(/C=N/C(N)=O)c1=O	110%
O=CN1N=C(c2ccc3c(c2)OCO3)CC1c1cccc(Nc2ccnc3cc(C(F)(F)F)ccc23)c1 (stereo not given)	72.8%
O=S(=O)(NCCNc1nccc(-c2c(-c3cccc(O)c3)nc3occn23)n1)c1ccccc1	55.3%

Reference: PubChem BioAssay (NCI)
